The values below come from PubChem BioAssay AID651704 (Broad Institute, 2012).

Values joined by “and” are separate entries in the source; they are usually repeats but may differ in a detail not shown here. Identical values can stand only once. About 1,600 (0.46%) of roughly 350,000 compounds were called active.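 The calls were made as follows: active = every replicate reaching a set inhibition limit, whatever the replicate mean (cut at about 25% in these data); inconclusive = mean inhibition reaches that limit but some replicates miss it; inactive = the rest.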 Only a selection was taken, and actives are over-represented in it overall.

In this assay the target is Protein AF-9 (Homo sapiens) (UniProt P42568). The assay is described as follows: inhibitors of AF4 peptide binding to AF9, primary screen, biochemical, AlphaScreen, biotin-AF4 peptide, FLAG-AF9, single point (AID 651704).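 Also: 0% = plate neutral control median and 100% = total signal loss.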 The conditions noted are these: at 10 µM, hits give high values. On the technique in general: In Alpha technology, singlet oxygen from a donor bead excites a nearby acceptor bead.
Chain of Protein AF-9 (Homo sapiens) (P42568 whole entry, looked up): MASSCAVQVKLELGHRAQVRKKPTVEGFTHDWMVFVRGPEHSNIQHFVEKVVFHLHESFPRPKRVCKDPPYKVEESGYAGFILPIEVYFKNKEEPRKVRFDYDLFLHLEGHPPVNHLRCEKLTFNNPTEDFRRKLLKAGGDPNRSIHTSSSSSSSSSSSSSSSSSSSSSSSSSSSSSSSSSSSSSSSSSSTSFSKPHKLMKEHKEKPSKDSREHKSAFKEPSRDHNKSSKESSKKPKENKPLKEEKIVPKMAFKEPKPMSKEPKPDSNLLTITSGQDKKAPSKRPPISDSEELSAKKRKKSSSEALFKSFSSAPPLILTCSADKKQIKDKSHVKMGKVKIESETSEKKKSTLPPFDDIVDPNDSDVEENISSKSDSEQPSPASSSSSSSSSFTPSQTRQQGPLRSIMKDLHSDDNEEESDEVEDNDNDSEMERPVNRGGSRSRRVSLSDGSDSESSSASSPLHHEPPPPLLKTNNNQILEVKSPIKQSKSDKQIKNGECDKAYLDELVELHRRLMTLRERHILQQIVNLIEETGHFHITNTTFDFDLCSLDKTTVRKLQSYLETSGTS
By inhibition is commonly meant the drop in the measured response relative to a control, in per cent. As to `C[C@@H]1CN([C@@H](C)CO)C(=O)c2cc(N(C)C)ccc2O[C@@H](C)CCCCO[C@H]1CN(C)Cc1ccncc1`, the inhibition was -1.22% (inactive).

`Cc1ccc(S(=O)(=O)NCC[C@H]2CC[C@H](NC(=O)c3ccccn3)[C@H](CO)O2)cc1`: the inhibition is 1.07% (inactive).

Regarding `CC(=O)Nc1cc(-c2ccc(N3CCN(C)CC3)cc2)cn2c(-c3cccc(C(=O)N(C)C)c3)cnc12`, the inhibition was 9.58% (inactive).

As to `COc1ccc2c3c(n(C)c2c1)[C@H](CO)N(Cc1cccnc1)CC31CCN(Cc2cccnc2)CC1`, the inhibition is 13.7% (inactive).

Regarding `O=C(Nc1nnc(SCc2ccccc2Cl)s1)c1cccc([N+](=O)[O-])c1`, the inhibition was 48% (active).

Take `C[C@@H]1CN([C@@H](C)CO)C(=O)c2cc(-c3cccnc3)cnc2O[C@@H]1CN(C)C(=O)C1CC1`: the inhibition was -2.51% (inactive).

Regarding `C[C@@H]1CCCCO[C@H](CN(C)C(=O)Nc2ccc3c(c2)OCO3)[C@@H](C)CN([C@@H](C)CO)C(=O)c2cc(NC(=O)CCC(F)(F)F)ccc2O1`, the inhibition was 7.93% (inactive).

For the compound `COc1ccc2c3c([nH]c2c1)[C@H](CO)N(Cc1cccc(F)c1)CC31CCN(Cc2ccccn2)CC1`, the inhibition was 6.18% (inactive).

For the compound `CC(C)C[C@@H](COCc1ccc(Cl)cc1)N1CCN(C(=O)c2ccc(Cl)cc2Cl)CCC1=O`, the inhibition is 1.49% (inactive).

`COc1ccccc1C#Cc1ccc([C@@H]2[C@H](CO)N3CCCCN(C(=O)C4CCCC4)C[C@@H]23)cc1`: the inhibition was 6.51% (inactive).

As to `COc1ccc2c(c1)c(=Cc1ccc(N(C)C)cc1)c1cc(-c3ccccc3)[n+](C)n12`, the inhibition was 67.9% (active).

With `C#CCOCCOCCOCCNc1nc(N2CCN(C(=O)[C@H](CCC(=O)O)n3cc(C(N)CO)nn3)CC2)nc(N2CCN(C(=O)[C@H](Cc3ccc(O)cc3)n3cc(C(N)[C@H](C)CC)nn3)CC2)n1` (stereo not given in full), the inhibition is 2.1% (inactive).

`CO[C@@H]1CN(C)C(=O)c2ccc(NS(C)(=O)=O)cc2OC[C@H](C)NC[C@H]1C`: the inhibition is -2.11% (inactive).

On to `COc1ccccc1N(CC(=O)Nc1ccccc1C(=O)N1CCCC1)S(C)(=O)=O`, for which the inhibition is 50.9% (active).

Regarding `CO[C@@H]1CC[C@@H]2CCOc3ccc(C#N)cc3C(=O)N(C)C[C@@H](C)C(=O)N(C)C[C@@H]1O2`, the inhibition is 3.45% (inactive).

Turning to `CC1CCN(C(=O)c2ccc3c(c2)NC(=O)CN3)CC1`, the inhibition is 4.92% (inactive).

In the case of `C[C@@H]1CN([C@H](C)CO)C(=O)c2c(c3ccccc3n2C)-c2ccccc2CO[C@H]1CN(C)Cc1ccc(F)cc1`, the inhibition was -2.73% (inactive).

As for `CN(C)C(=O)c1cccc(-c2ccc3c(c2)[C@H]2[C@H](CCN2S(=O)(=O)c2cn(C)cn2)[C@@H](CO)N3)c1`, the inhibition is -3.61% (inactive).

Turning to `COc1ccc2c3c([nH]c2c1)[C@H](CO)N(C(=O)c1ccncc1)CC31CCN(C(=O)c2ccncc2)CC1`, the inhibition was 3.61% (inactive).

Turning to `CC(C)NC(=O)Nc1ccc2c(c1)C(=O)N([C@@H](C)CO)C[C@H](C)[C@H](CN(C)C(=O)NC1CCCCC1)OCCCC[C@@H](C)O2`, the inhibition was -3.2% (inactive).

Turning to `COCC#Cc1ccc([C@@H]2[C@@H](CO)N3C(=O)CN(C(=O)C4CCOCC4)C[C@@H]23)cc1`, the inhibition is -0.906% (inactive).

For the compound `COc1ccc(NC(=S)NCC2CCN(c3ccc(OC)cc3)C2)cc1` (stereo not given), the inhibition is 28.9% (active).

For `CCN(CC)c1ccc(/C=N/Nc2nc(C)cc(C)n2)c(O)c1`, the inhibition was 79.7% (active).

Regarding `CCCC#Cc1ccc([C@H]2[C@@H](CO)N3C(=O)CN(C(=O)c4ccncc4)C[C@@H]23)cc1`, the inhibition was -4.03% (inactive).

Turning to `O=C(c1ccccn1)N1CC2(C1)[C@H](c1ccccc1)[C@H](CO)N2C(=O)C1CCCC1`, the inhibition was -1.83% (inactive).

With `CCOc1cc(N2CCOCC2)c(OCC)cc1NC(=O)c1ccc(C)s1`, the inhibition was 13.4% (inactive).

As for `CCOC(=O)c1[nH]ncc1CN1CCCC(C(=O)c2ccc(OC)cc2C)C1` (stereo not given), the inhibition is -1.02% (inactive).

On to `O=C(C[C@@H]1C=C[C@H](NC(=O)Nc2ccccc2F)[C@@H](CO)O1)NCc1ccccc1`, for which the inhibition is -2.34% (inactive).

Regarding `COc1ccc(S(=O)(=O)NC[C@@H]2CC[C@@H]3[C@@H](CN3Cc3cc(F)ccc3F)O2)cc1`, the inhibition is 17.9% (inactive).

On to `CCCC#Cc1ccc([C@@H]2[C@@H](CO)N3C(=O)CN(C(=O)c4ccncc4)C[C@@H]23)cc1`, for which the inhibition is -2.52% (inactive).

In the case of `O=C(C[C@@H]1CC[C@H]2[C@@H](COC[C@H](O)CN2S(=O)(=O)c2ccccc2)O1)NCCN1CCCC1`, the inhibition is -0.246% (inactive).

For `C[C@H](CO)N1C[C@H](C)[C@@H](CN(C)Cc2ccc(Oc3ccccc3)cc2)Oc2ccc(NS(=O)(=O)c3ccc(F)cc3)cc2CC1=O`, the inhibition is 1.77% (inactive).

As for `COc1cccc(C#Cc2ccc([C@@H]3[C@H](C#N)N[C@H]3CO)cc2)c1`, the inhibition was -2.01% (inactive).

With `Cn1cnc(CCNC(=O)C[C@H]2CC[C@H]3[C@@H](COC[C@@H](O)CN3C(=O)Nc3ccc(C(F)(F)F)cc3)O2)c1`, the inhibition was 4.5% (inactive).

Turning to `COC(=O)c1cc(S(=O)(=O)NCC2CCN(Cc3ccc(Cl)cc3)CC2)cn1C`, the inhibition is 5.58% (inactive).

In the case of `CN(C)C(CNC(=O)c1ccc(OCc2cn3ccccc3n2)cc1)c1ccco1` (stereo not given), the inhibition was 0.31% (inactive).

Regarding `O=C(Cc1cccnc1)N1CC(=O)N2[C@@H](CO)[C@@H](c3ccc(C#CC4CCCC4)cc3)[C@@H]2C1`, the inhibition was 0.34% (inactive).

`COc1cc(/C=C/C(=O)OCC(=O)c2ccccc2)cc(OC)c1OC`: the inhibition was 4.16% (inactive).

With `O=[N+]([O-])c1ccccc1NCc1ccccc1Cl`, the inhibition was -5.33% (inactive).

For the compound `O=[N+]([O-])c1ccccc1Nc1ccc(O)cc1`, the inhibition was 28.1% (active).

Regarding `CC(C)C[C@@H](CO)N1CCN(Cc2ccc(O)cc2)CCC1=O`, the inhibition is -1.96% (inactive).

`COc1ccc2c3c(n(C)c2c1)[C@@H](CO)N(C(C)=O)CC31CCN(Cc2nccs2)CC1`: the inhibition is 3.54% (inactive).

Turning to `C[C@@H]1CCCCO[C@H](CN(C)S(=O)(=O)c2cn(C)cn2)[C@@H](C)CN([C@@H](C)CO)C(=O)c2cc(NC(=O)CCC(F)(F)F)ccc2O1`, the inhibition was -0.444% (inactive).

Regarding `COc1ccccc1NC(=O)Nc1nc(CC(=O)Nc2ccccc2F)cs1`, the inhibition is 0.499% (inactive).

Turning to `COc1cc2c(cc1NC(=O)COC(=O)/C=C/c1ccccc1)oc1ccccc12`, the inhibition is 30.3% (active).

As to `Cc1ccc(Nc2ccccc2N)cc1`, the inhibition is 49% (active).

As to `CC(C)(C)[S@](=O)N1Cc2cc(C(=O)N[C@@H]3CCN(Cc4ccccc4)C3)nc(-c3cccc(-c4ccncc4)c3)c2[C@@H]1CCO`, the inhibition is 4.53% (inactive).

For `Cc1noc(C)c1S(=O)(=O)N(C)C[C@@H]1OCCCC[C@H](C)Oc2ccc(NC(=O)NC(C)C)cc2C(=O)N([C@H](C)CO)C[C@@H]1C`, the inhibition is 1.67% (inactive).

Regarding `COc1ccc2c3c(n(C)c2c1)[C@@H](CO)N(C(=O)CN1CCOCC1)CC31CN(C(=O)CC2CC2)C1`, the inhibition is 0.071% (inactive).

On to `CCCNC(=O)N1CC2(CCN(Cc3ccc(F)cc3)CC2)c2c([nH]c3cc(OC)ccc23)[C@@H]1CO`, for which the inhibition is 29.6% (active).

As to `C[C@H]1CN([C@@H](C)CO)C(=O)Cc2cc(N(C)C)ccc2O[C@@H]1CN(C)Cc1ccc(-c2ccccc2)cc1`, the inhibition is 51.6% (active).

Take `CC(C)=CCCC1(C)C=Cc2c(ccc3c2[nH]c2cc(O)c(C)cc23)O1` (stereo not given): the inhibition is 26.9% (active).

As for `COc1ccccc1NC(=O)N1CC(=O)N2[C@H](CO)[C@@H](c3ccc(C#Cc4ccc(F)cc4)cc3)[C@H]2C1`, the inhibition was 2.6% (inactive).

For `COc1ccc(NS(=O)(=O)c2cc(NC(=O)C3CCCCC3)ccc2N2CCOCC2)cc1`, the inhibition was 1.75% (inactive).

With `C#CCOCCOCCOCCNc1nc(N2CCN(C(=O)[C@H](CCCN=C(N)N)n3cc(C(N)[C@@H](C)CC)nn3)CC2)nc(N2CCN(C(=O)[C@H](CO)n3cc([C@@H](N)C(C)C)nn3)CC2)n1` (stereo not given in full), the inhibition was 29.3% (active).

In the case of `CN(C)C(=O)C[C@H]1C=C[C@@H](NC(=O)c2ccc(F)cc2)[C@@H](CO)O1`, the inhibition is -2.41% (inactive).

With `Cc1noc(C)c1NC(=O)N(C)C[C@H]1Oc2ccc(N(C)C)cc2CC(=O)N([C@H](C)CO)C[C@H]1C`, the inhibition was -0.871% (inactive).

`C[C@@H]1CN([C@@H](C)CO)C(=O)c2c(c3ccccc3n2C)-c2ccccc2CO[C@@H]1CN(C)Cc1ccc2c(c1)OCCN2C`: the inhibition was 30.8% (active).

In the case of `COc1cccc(C2c3[nH]c4ccccc4c3CCN2Cc2cccc(C)n2)c1` (stereo not given), the inhibition was 16.4% (inactive).

Turning to `Cc1noc(C)c1NC(=O)Nc1ccc2c(c1)CC(=O)N([C@H](C)CO)C[C@@H](C)[C@@H](CN(C)S(=O)(=O)c1ccc(Cl)cc1)O2`, the inhibition is -0.675% (inactive).

With `N#Cc1ccc(-c2ccc(C3[C@@H]4CN(S(=O)(=O)c5ccccc5F)C[C@H]3N4)cc2)cc1` (stereo not given in full), the inhibition is -2.55% (inactive) and -2.34% (inactive).

With `O=C(Nc1nnc(COc2ccccc2)s1)Nc1ccccc1F`, the inhibition was 36% (active).

As for `COc1ccc([N+](=O)[O-])cc1N(CC(=O)Nc1ccccc1C(=O)N1CCOCC1)S(C)(=O)=O`, the inhibition is 1.49% (inactive).

Regarding `COc1ccc2c3c(n(C)c2c1)[C@H](CO)N(C(=O)Nc1c(C)noc1C)CC31CN(CC2CC2)C1`, the inhibition is 1.61% (inactive).

For the compound `Cc1cccc(-c2ccc([C@@H]3[C@H]4CN(C(=O)c5ccccc5)CC(=O)N4[C@H]3CO)cc2)c1`, the inhibition is 2.35% (inactive).

With `Cc1ccccc1C(=O)N1CCN(c2ccc(NC(=O)c3cccs3)cc2)CC1`, the inhibition is 0.817% (inactive).

As to `C[C@H](CO)N1C[C@H](C)[C@H](CN(C)Cc2ccccc2)OCCCC[C@H](C)Oc2ccc(NC(=O)Cc3ccccc3)cc2C1=O`, the inhibition was 3.76% (inactive).

As for `COc1ccc(S(=O)(=O)Nc2ccc3c(c2)CC(=O)N([C@@H](C)CO)C[C@@H](C)[C@@H](CN(C)Cc2ccc(C(=O)Nc4ccccc4N)cc2)O3)cc1`, the inhibition was -0.302% (inactive).

With `C/C(=N/NS(=O)(=O)c1ccccc1)c1ccc(NC(=O)C(F)(F)F)cc1`, the inhibition is 1.28% (inactive).

Consider `C[C@H](CO)N1C[C@H](C)[C@H](CN(C)Cc2ccc3c(c2)OCO3)OCCCC[C@H](C)Oc2ccc(NC(=O)c3ccccc3)cc2C1=O`, for which the inhibition is 4.39% (inactive).
